The source of these data is PubChem BioAssay AID1259372 (The Scripps Research Institute Molecular Screening Center, 2018).

The campaign covered roughly 4,700 compounds. About 760 (16%) were called active. The list is a sample of the results. Values without a mark were called inactive.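 Rule for the calls: active = inhibition above a cutoff derived from the DMSO control wells (cut at about 28% in these data); inactive = the rest.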

In general, inhibition refers to the relative decrease from the control value, in per cent.

Chain of Microphthalmia-associated transcription factor (Homo sapiens) (O75030 whole entry, looked up): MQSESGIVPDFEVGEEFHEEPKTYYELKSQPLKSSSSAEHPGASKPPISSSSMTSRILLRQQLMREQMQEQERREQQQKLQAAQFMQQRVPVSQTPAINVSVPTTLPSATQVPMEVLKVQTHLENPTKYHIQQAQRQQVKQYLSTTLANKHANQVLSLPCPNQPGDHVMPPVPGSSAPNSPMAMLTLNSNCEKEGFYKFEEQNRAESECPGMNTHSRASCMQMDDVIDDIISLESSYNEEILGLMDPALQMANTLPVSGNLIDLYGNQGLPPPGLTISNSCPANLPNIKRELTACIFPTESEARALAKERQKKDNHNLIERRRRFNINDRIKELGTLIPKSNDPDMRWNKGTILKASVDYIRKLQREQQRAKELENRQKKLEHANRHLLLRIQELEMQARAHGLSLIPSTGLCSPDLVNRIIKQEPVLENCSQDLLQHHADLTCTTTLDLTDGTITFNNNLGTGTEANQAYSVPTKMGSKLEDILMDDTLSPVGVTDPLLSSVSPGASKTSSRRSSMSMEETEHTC

The test concerns the target Microphthalmia-associated transcription factor (Homo sapiens) (UniProt O75030). In words: MITF inhibitors, retest of hits, confirmation, biochemical, AlphaScreen, triplicate (AID 1259372). To be noted: AlphaScreen MITF homodimerization, biotin/His-MITF beads; at 2.6 µM; stronger effect = higher value. (In general: In Alpha technology, singlet oxygen from a donor bead excites a nearby acceptor bead.)
On to `Cc1cc(OCCN2CCN(C)CC2)ccc1C(C)C`, for which the inhibition was -2.72%.
As for `Cc1ccc(OCCCCNCCN2CCOCC2)c(Br)c1`, the inhibition was 5.77%.
Consider `COc1ccc(CN2CCN(Cc3ccccc3C(F)(F)F)CC2)cc1OC`, for which the inhibition was 24.4%.
The same measure for `CCOc1ccc(CN2CCCN(C)CC2)cc1`: 5.9%.
Turning to `Cc1nc2sc(C(c3ccccc3Cl)N3CCC4(CC3)OCCO4)c(O)n2n1` (stereo unspecified), the inhibition is 13.8%.
The same measure for `Cc1cc(S(=O)(=O)Nc2ccc3c(c2)OCCO3)ccc1-n1cnnn1`: 5.76%.
The same measure for `COC(=O)c1sc(NC(=O)c2ccccc2C)c(C#N)c1C`: -8.1%; for `O=C(NN1C(=O)c2ccccc2C1=O)c1cccc(F)c1`: -16%; for `c1ccc(-c2ccccc2OCCNCCN2CCOCC2)cc1`: 16.9%.
Turning to `COc1ccc(C2C(C(C)=O)=C(C)N=C3SCC(=O)N32)c(OC)c1` (stereo unspecified), the inhibition is -3.48%.
In the case of `CC(C)(C)n1nnnc1C(c1ccc2ncccc2c1)N1CCSCC1` (stereo unspecified) it was 20.3%; in that of `O=C(c1ccccc1)N1CCN(C2CCCC2)CC1`, -3.05%; in that of `CCc1cccc(OCCOCCn2ccnc2)c1`, 0.99%.
The same measure for `CN(CCc1ccccn1)CC(=O)N1CCc2ccccc21`: 12.3%; for `O=[N+]([O-])c1ccccc1S(=O)(=O)N1CCN(C2Cc3ccccc3C2)CC1`: 4.35%; for `C/C(N)=C(/C#N)C(=O)COC(=O)c1c2c(nc3ccccc13)/C(=C/c1ccco1)CC2`: 90.7% (active).
For `CC1(C)CC(=O)C2=C(C1)Nc1ccccc1N(C(=O)Cc1ccccc1)C2c1ccc(-c2ccc([N+](=O)[O-])cc2)o1` (stereo unspecified), the inhibition was 12.3%.
On to `CN1CCN(CCC(=O)N/N=C/c2ccsc2)CC1`, for which the inhibition was -0.75%.
The same measure for `CCN(C(=O)Cc1nc(N)n[nH]1)C1(C(=O)Nc2ccccc2)CCCCC1`: 105% (active); for `C[C@@H](OCc1ccccc1)[C@@H]1NC(=O)[C@H]2CN(C(=O)Nc3cccc(F)c3)CCN2C1=O`: 68.9% (active).
The same measure for `COc1ccc(CN2CCN(C3CCC(C)CC3)CC2)c(OC)c1OC` (stereo unspecified): 2.96%; for `COc1cc(CN(CCN(C)C)Cc2ccccc2)cc(OC)c1`: 15.3%; for `CCN1CCN(CCOCCOc2ccc([N+](=O)[O-])cc2)CC1`: 3.04%.
In the case of `Cc1cnc(NCc2ccc3c(c2)OCO3)nc1Nc1ccccc1` it was -0.48%; in that of `CCOc1ccccc1N1CCN(Cc2cc(OC)c(O)c([N+](=O)[O-])c2)CC1`, 32.4% (active).
Consider `COc1ccc(CN2CCN(Cc3cc(OC)ccc3OC)CC2)cc1`, for which the inhibition is -1.47%.
In the case of `Cc1cc(NC(=O)CNCCCN(C)C)no1` it was 2.39%; in that of `CCCS(=O)(=O)N1CCN(Cc2cccc(Cl)c2)CC1`, 4.65%.
The same measure for `CCN(CC)CCN1COc2c(cc(Cl)c3cccnc23)C1`: 107% (active); for `c1ccc(CCCCNc2nccc(Nc3ccncn3)n2)cc1`: -1.64%.
As for `Brc1cccc(CN2CCN(Cc3cccnc3)CC2)c1`, the inhibition is 5.44%.
As to `COc1ccc(Br)cc1CN1CCN(C(=O)c2cccnc2)CC1`, the inhibition is 8.4%.
The same measure for `O=C1NC(c2ccccc2[N+](=O)[O-])C(C(=O)c2cccs2)C(O)(C(F)(F)F)N1` (stereo unspecified): 4.8%.
In the case of `Clc1ccc(CN2CCN(CC3CC=CCC3)CC2)cc1` (stereo unspecified), the inhibition was -2.27%.
Regarding `COc1ccc(NC(=O)CN2CCN(C)CC2)c(OC)c1`, the inhibition was 13%.
Consider `Cc1ccc(NC(=O)COC(=O)CCC(=O)Nc2sc3c(c2C(N)=O)CCC3)cc1F`, for which the inhibition is 87.4% (active).
In the case of `Cc1cc(NC(=O)/C=C/C(=O)N(CC(=O)NC2CCCC2)c2ccc(F)cc2)no1` it was 10.1%; in that of `O=S(=O)(c1ccc(Br)cc1Cl)N1CCN(CCc2ccncc2)CC1`, 11.6%.
The same measure for `O=C(O)CCCCCNC(=O)/C(=C\c1ccco1)NC(=O)c1ccccc1`: 25.9%; for `CC(=O)NS(=O)(=O)c1ccc(-c2ccc(C=C(C#N)C#N)o2)cc1`: -19.5%.
In the case of `CCOc1ccc(OCCCCNCCO)cc1`, the inhibition is 10.6%.
As to `CSc1ccc(CN2CCN(S(=O)(=O)c3ccc([N+](=O)[O-])cc3)CC2)cc1`, the inhibition was 19.9%.
In the case of `CCS(=O)(=O)N1CCN(C2CCCCC2C)CC1` (stereo unspecified) it was -1.17%; in that of `COc1cccc(OC)c1C(=O)N1CCN(Cc2cccnc2)CC1`, -5.41%; in that of `C=CCc1cc(C)ccc1OCCCn1ccnc1`, -1.07%.
In the case of `CC(=O)N1CCN(C(=O)c2ccc(N3CC4CC(C3)c3cccc(=O)n3C4)c(NC(=O)c3cccnc3)c2)CC1` (stereo unspecified) it was -11.6%; in that of `COc1ccc(CN2CCN(Cc3cccnc3)CC2)cc1OCc1ccccc1`, 3.98%.
Turning to `CC(C)c1ccc(C2/C(=C(/O)c3ccccc3)C(=O)C(=O)N2CCN(C)C)cc1` (stereo unspecified), the inhibition is 4.9%.
The same measure for `COC(=O)c1cccc(NS(=O)(=O)c2ccc3ccccc3c2)c1C`: 1.98%.
Regarding `O=c1c2ccccc2ncn1CCCCOc1ccccc1F`, the inhibition was 15.3%.
The same measure for `CCN1CCN(CC(O)COc2cccc(C(=O)OC)c2)CC1` (stereo unspecified): -4.86%; for `COc1ccc(Br)cc1CN1CCN(CCOCCO)CC1`: -4.85%.
In the case of `COc1ccc(CNCC2CN(CC(C)C)CCO2)cc1` (stereo unspecified) it was 10%; in that of `CCNc1nc(NCC)nc(C(=O)O)n1`, 54.9% (active); in that of `Cc1ccccc1NC(=O)NCCOc1cc(N2CCCC2)ncn1`, 6.75%.
The same measure for `COc1ccc(OCCCC(=O)Oc2ccc(OC)cc2)cc1`: 4.29%.
